Measurements reported in the supplement of paper PMC3342239.
Counter-ions that a name gives are not always drawn.

What follows are molecules tested on Saccharomyces cerevisiae (assay: fraction of cells in G1 phase (DNA content, flow cytometry); higher = more cells with unreplicated DNA (G1 delay)). Settings: temperature: 30 C; YPD; JTY2953 pdr5 snq2 (sensitized); drug added to: cultures diluted from stationary phase; 6-7 h.
How it was run: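 S. cerevisiae in YPD at 30°C was dosed with library drugs, using a final 20 µg/ml for sensitized JTY2953 diluted 1∶200 from overnight and fixed at 6–7 h, or dosing dividing JTY2953 (fixed at 6 h) and BY4741 (fixed at 4.33 h). Ethanol-fixed, SYTOX Green-stained cells were read by flow cytometry (10,000 events). The G1 fraction is taken as the Dean-Jett-Fox G1 peak area divided by the G1 and G2/M areas combined.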

| Structure (SMILES) | fraction of cells in G1 phase |
| --- | --- |
| CCC1(c2ccccc2)NC(=O)N(C)C1=O (stereo not drawn) [Mephenytoin] (91.6348 µM) | 0.522 |
| COC(=O)[C@@H]1[C@H]2C[C@H]3c4[nH]c5ccccc5c4CCN3C[C@@H]2CC[C@@H]1O [Yohimbine HCl] (51.164 µM) | 0.524 |
| CC(=O)S[C@@H]1CC2=CC(=O)CC[C@]2(C)[C@H]2CC[C@@]3(C)[C@@H](CC[C@@]34CCC(=O)O4)[C@H]12 [Spironolactone] (48.0095 µM) | 0.531 |
| NC(N)=Nc1nc(CSCC/C(N)=N/S(N)(=O)=O)cs1 [Famotidine] (59.2687 µM) | 0.499 |
| C[C@H](N[C@@H](CCc1ccccc1)C(=O)O)C(=O)N1CCC[C@H]1C(=O)O [Enalaprilat] (57.4049 µM) | 0.491 |
| CN1C(C(=O)Nc2ccccn2)=C(O)c2sccc2S1(=O)=O [Tenoxicam] (59.2806 µM) | 0.469 |
| C[C@]12C=CC(=O)C=C1CC[C@@H]1[C@@H]2C(=O)C[C@@]2(C)[C@H]1CC[C@]2(O)C(=O)CO [Prednisone] (55.7976 µM) | 0.496 |
| O=c1[nH]c(=O)n([C@H]2C[C@H](O)[C@@H](CO)O2)cc1F [Floxuridine] (81.2358 µM) | 0.514 |
| CC(C)(C)[C@]1(O)CCN2C[C@H]3c4ccccc4CCc4cccc(c43)[C@@H]2C1 [Butaclamol (+)] (55.3201 µM) | 0.535 |
| C#Cc1cccc(Nc2ncnc3cc(OCCOC)c(OCCOC)cc23)c1 [Erlotinib] (50.8329 µM) | 0.527 |
| Cc1cc(C(C)(C)C)c(O)c(C)c1CC1=NCCN1 [Oxymetazoline HCl] (76.8101 µM) | 0.511 |
| C#C[C@]1(O)CC[C@H]2[C@@H]3[C@H](C)CC4=C(CCC(=O)C4)[C@H]3CC[C@@]21C [Tibolone] (64.009 µM) | 0.56 |
| CCOC(=O)C1=C(C)NC(C)=C(C(=O)OCC)C1c1ccccc1/C=C/C(=O)OC(C)(C)C [Lacidipine] (43.9024 µM) | 0.516 |
| COC(=O)Nc1nc2cc([S+]([O-])c3ccccc3)ccc2[nH]1 (stereo not drawn) [Oxfendazole] (63.421 µM) | 0.536 |
| O=P(O)(O)C(Cl)(Cl)P(=O)(O)O [Clodronate disodium] (81.6683 µM) | 0.505 |
| NC1CCN(c2nc3c(cc2F)c(=O)c(C(=O)O)cn3-c2ccc(F)cc2F)C1 (stereo not drawn) [Tosufloxacin] (49.4619 µM) | 0.428 |
| Cc1ncc([N+](=O)[O-])n1CC(C)O (stereo not drawn) [Secnidazole] (108.001 µM) | 0.48 |
| O=C(O)COC(=O)Cc1ccccc1Nc1c(Cl)cccc1Cl [Aceclofenac] (56.4665 µM) | 0.489 |
| COc1cc(Cc2cnc(N)nc2N)cc(OC)c1OC [Trimethoprim] (68.8884 µM) | 0.486 |
| C[C@H]1C[C@@H]2[C@H]([C@@H](O)C[C@@]3(C)[C@H]2CC[C@]3(O)C(=O)CO)[C@@]2(C)C=CC(=O)C=C12 [Methylprednisolone] (53.4072 µM) | 0.481 |
| CN1[C@@H]2CC[C@H]1C[C@@H](OC(=O)c1c[nH]c3ccccc13)C2 [Tropisetron HCl] (70.3331 µM) | 0.469 |
| Clc1ccccc1CN1CCc2sccc2C1 [Ticlopidine HCl] (75.8175 µM) | 0.505 |
| CC[C@]1(O)C[C@@H]2CN(CCc3c([nH]c4ccccc34)[C@@](C(=O)OC)(c3cc4c(cc3OC)N(C)[C@H]3[C@@](O)(C(N)=O)[C@H](O)[C@]5(CC)C=CCN6CC[C@]43[C@@H]65)C2)C1 [Vindesine] (26.5271 µM) | 0.478 |
| CN(C)CCCSc1ccccc1NC(=O)/C=C/c1ccccc1 [Cinanserin] (58.7387 µM) | 0.456 |
| CN1C(C(=O)Nc2ccccn2)=C(O)c2ccccc2S1(=O)=O [Piroxicam] (60.3587 µM) | 0.505 |
| C[C@]12C[C@H](O)[C@H]3[C@@H](CCC4=CC(=O)CC[C@@]43C)[C@@H]1CC[C@@H]2C(=O)CO [Corticosterone] (57.7249 µM) | 0.512 |
| COc1cccc2c1C(=O)c1c(O)c3c(c(O)c1C2=O)C[C@@](O)(C(C)=O)C[C@@H]3O[C@H]1C[C@H](N)[C@H](O)[C@H](C)O1 [Daunorubicin HCl] (37.9123 µM) | 0.596 |
| CCCCn1c(=O)c2c(ncn2CC(C)=O)n(CCCC)c1=O [Denbufylline] (62.423 µM) | 0.517 |
